According to PubChem BioAssay AID1159580 (chemical genetic matrix, 2015):
The whole screen tested about 5,500 compounds, of which about 2,000 (36%) were called active. Not shown: some 18% with an inconclusive outcome. Some of the results follow. Unmarked numbers belong to inactive results. Rule as the data show it: active = normalized growth mostly below about 0.91 (no sharp cut-off); inconclusive = no clear call, values can overlap the other calls; inactive = mostly above about 0.92.

Experiment: chemical genetic growth profiling, strain panel (AID 1159580);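 also: tested at 20 µM; growth read once vehicle control cultures reached saturation at 30 °C; 1 = growth at the plate median or of vehicle wells; lower values mean less growth of the strain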
Conditions: S. cerevisiae deletion strains, growth OD

SMILES: Cc1nn(Cc2nnc(SCc3cccc(C(F)(F)F)c3)o2)c(C)c1Br
- normalized growth (locus YAR019C, strain CDC15, hits give low values): 0.982
- normalized growth (locus YBL105C, strain PKC1, hits give low values): 0.969
- normalized growth (locus YBR135W, strain CKS1, hits give low values): 0.967
- normalized growth (locus YBR136W, strain MEC1, hits give low values): 0.97
- normalized growth (locus YBR160W, strain CDC28, hits give low values): 0.975
- normalized growth (locus YDL017W, strain CDC7, hits give low values): 0.977
- normalized growth (locus YDL028C, strain MPS1, hits give low values): 0.973
- normalized growth (locus YDL101C, strain DUN1, hits give low values): 0.972
- normalized growth (locus YDL108W, strain KIN28, hits give low values): 0.969
- normalized growth (locus YDL132W, strain cdc53, hits give low values): 0.969
- normalized growth (locus YDL214C, strain PRR2, hits give low values): 0.932
- normalized growth (locus YDR052C, strain DBF4, hits give low values): 0.983
- normalized growth (locus YDR054C, strain cdc34, hits give low values): 0.975
- normalized growth (locus YDR226W, strain ADK1, hits give low values): 0.977
- normalized growth (locus YDR477W, strain SNF1, hits give low values): 0.968
- normalized growth (locus YER123W, strain YCK3, hits give low values): 0.921
- normalized growth (locus YER133W, strain GLC7, hits give low values): 0.967
- normalized growth (locus YFL009W, strain cdc4, hits give low values): 0.973
- normalized growth (locus YFL029C, strain CAK1, hits give low values): 0.979
- normalized growth (locus YFR003C, strain YPI1, hits give low values): 0.971
- normalized growth (locus YFR019W, strain FAB1, hits give low values): 0.952
- normalized growth (locus YFR028C, strain CDC14, hits give low values): 0.963
- normalized growth (locus YGR040W, strain KSS1, hits give low values): 0.957
- normalized growth (locus YGR052W, strain FMP48, hits give low values): 0.965
- normalized growth (locus YGR092W, strain DBF2, hits give low values): 0.987
- normalized growth (locus YHR030C, strain SLT2, hits give low values): 1.03
- normalized growth (locus YHR079C, strain IRE1, hits give low values): 1
- normalized growth (locus YHR082C, strain KSP1, hits give low values): 1
- normalized growth (locus YHR205W, strain SCH9, hits give low values): 0.959
- normalized growth (locus YIL147C, strain SLN1, hits give low values): 0.968
- normalized growth (locus YJL095W, strain BCK1, hits give low values): 0.965
- normalized growth (locus YJL128C, strain PBS2, hits give low values): 0.945
- normalized growth (locus YJL157C, strain FAR1, hits give low values): 0.965
- normalized growth (locus YJR016C, strain ILV3, hits give low values): 0.978
- normalized growth (locus YJR066W, strain TOR1 (second series), hits give low values): 0.969
- normalized growth (locus YJR066W, strain TOR1, hits give low values): 1.03
- normalized growth (locus YKL048C, strain ELM1, hits give low values): 0.974
- normalized growth (locus YKL067W, strain YNK1, hits give low values): 0.944
- normalized growth (locus YKL101W, strain HSL1, hits give low values): 0.905
- normalized growth (locus YKL193C, strain SDS22, hits give low values): 0.971
- normalized growth (locus YKL203C, strain TOR2, hits give low values): 1.01
- normalized growth (locus YLR113W, strain HOG1, hits give low values): 0.854 (active)
- normalized growth (locus YLR133W, strain CKI1, hits give low values): 0.935
- normalized growth (locus YLR403W, strain SFP1, hits give low values): 0.949
- normalized growth (locus YML070W, strain DAK1, hits give low values): 0.916
- normalized growth (locus YMR001C, strain CDC5, hits give low values): 0.973
- normalized growth (locus YMR205C, strain PFK2 (second series), hits give low values): 0.946
- normalized growth (locus YMR277W, strain FCP1, hits give low values): 0.974
- normalized growth (locus YNL006W, strain LST8, hits give low values): 0.971
- normalized growth (locus YNL020C, strain ARK1, hits give low values): 0.942
- normalized growth (locus YNL161W, strain CBK1, hits give low values): 0.969
- normalized growth (locus YNL183C, strain NPR1, hits give low values): 0.99
- normalized growth (locus YNL207W, strain RIO2, hits give low values): 0.975
- normalized growth (locus YNL222W, strain SSU72, hits give low values): 0.97
- normalized growth (locus YNL307C, strain MCK1 (second series), hits give low values): 0.956
- normalized growth (locus YOL078W, strain AVO1, hits give low values): 0.967
- normalized growth (locus YOL136C, strain PFK27, hits give low values): 0.881
- normalized growth (locus YOR061W, strain CKA2, hits give low values): 0.952
- normalized growth (locus YOR119C, strain RIO1, hits give low values): 1.02
- normalized growth (locus YOR231W, strain MKK1, hits give low values): 0.91
- normalized growth (locus YOR329C, strain SCD5, hits give low values): 0.978
- normalized growth (locus YPL031C, strain PHO85, hits give low values): 0.961
- normalized growth (locus YPL153C, strain RAD53, hits give low values): 0.972
- normalized growth (locus YPL204W, strain HRR25, hits give low values): 0.932
- normalized growth (locus YPL209C, strain IPL1, hits give low values): 0.982
- normalized growth (locus YPL256C, strain CLN2, hits give low values): 0.965
- normalized growth (locus YPR025C, strain CCL1, hits give low values): 0.974
- normalized growth (locus YPR106W, strain ISR1, hits give low values): 0.975
- normalized growth (locus YPR111W, strain DBF20, hits give low values): 0.947
- normalized growth (strain NNK1, hits give low values): 0.961
- normalized growth (strain TSCII, hits give low values): 0.972
